About 79,000 compounds went through this panel and 15% of them were active in at least one assay; those are over-represented in the sample as a whole. Values without a mark were called inactive. The source made the active and inactive calls. Cut-off read from the data, not from the text of the source: active = growth inhibition above about 70%; inactive = the rest.
What was measured:
[1] = NCI Yeast Anticancer Drug Screen. Data for the rad50 strain (AID 155);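 note: 0% = growth of vehicle-only cultures of the same strain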; details: S. cerevisiae rad50 strain growth inhibition; at 50.0 µM; stronger effect = higher value
Method in brief: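 Growth of the mutant yeast was measured after compound exposure and referenced to vehicle-treated cultures.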

[2] = NCI Yeast Anticancer Drug Screen. Data for the mec2-1 strain (AID 157); details: S. cerevisiae mec2-1 strain, at 50.0 µM, stronger effect = higher value
Method in brief: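 Mutant yeast (mec2-1) grown with compound; growth inhibition relative to vehicle control reported.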

[3] = NCI Yeast Anticancer Drug Screen. Data for the sgs1 mgt1 strain (AID 161);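 note: 0% = growth of cultures given vehicle only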; details: S. cerevisiae sgs1 mgt1 strain, at 50.0 µM, stronger effect = higher value
Method in brief: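 Growth of a repair-deficient yeast mutant was monitored after compound treatment and expressed as inhibition relative to vehicle-treated cultures.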

[4] = NCI Yeast Anticancer Drug Screen. Data for the cln2 rad14 strain (AID 165);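 note: 0% = growth equal to vehicle treated cultures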; details: S. cerevisiae cln2 rad14 strain, at 50.0 µM, stronger effect = higher value
Method in brief: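 Readout is yeast growth inhibition versus vehicle-treated controls, using a strain with cln2 and rad14 alterations exposed to compound.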

[5] = NCI Yeast Anticancer Drug Screen. Data for the bub3 strain (AID 167); details: S. cerevisiae bub3 mutant strain, at 50.0 µM, stronger effect = higher value
Method in brief: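 Whole-cell yeast assay. The mutant strain was incubated with compounds, and growth inhibition was determined by comparison with vehicle-treated cells.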

[6] = NCI Yeast Anticancer Drug Screen. Data for the mlh1 rad18 strain (AID 175); details: S. cerevisiae mlh1 rad18 strain growth inhibition; at 50.0 µM; stronger effect = higher value
Method in brief: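 Genetically defined yeast (DNA repair-deficient) exposed to compounds; growth inhibition determined relative to vehicle.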

| SMILES | growth inhibition [1] | growth inhibition [2] [%] | growth inhibition [3] | growth inhibition [4] [%] | growth inhibition [5] [%] | growth inhibition [6] |
| --- | --- | --- | --- | --- | --- | --- |
| CCN(CC)CCOC(=O)Nc1cc(C)cc(C)c1 | 24.6% | -9.15 | 27.5% | 16.4 | 31.9 | 17.1% |
| S=c1s/c(=C\c2ccccc2)c2nc3ccccc3n12 | 7.15% | 9.2 | -9.4% | -46.7 | 13.9 | 4.75% |
| COC(=O)C(CC(=O)Nc1ccc(C)cc1)C(=O)C(=O)Nc1c(C(C)C)cccc1C(C)C (stereo not drawn) | -43.4% | -17.8 | -7.5% | 6.1 | -9.9 | -25.2% |
| CCN(CC)CN1C(=O)C2C3C=CC(C2C1=O)C1C2C(=O)N(CN(CC)CC)C(=O)C2C31 (stereo not drawn) | 2.8% | -25.6 | -27.6% | -9.15 | -47.5 | -45.9% |
| C=C(Br)c1ccc2c(c1)OCO2 | 30% | 15.7 | 20.9% | 8 | 4.05 | -8.55% |
| Cc1nc2c(cc1C#N)C(Nc1ccc(Cl)cc1)Oc1ccc([N+](=O)[O-])cc1-2 (stereo not drawn) | -4.6% | -12.3 | 0.5% | -32.2 | -36.5 | -7.5% |
| CC1=C/C(=N/Nc2ccc([N+](=O)[O-])cc2[N+](=O)[O-])CC(C)(C)C1 | -21.3% | -27.2 | 18.4% | -41 | 3.1 | 3.5% |
| OCC12CCCC(OC1)O2 (stereo not drawn) | -8.6% | -14.7 | -25.9% | 0.2 | 13.8 | -4.65% |
| CC(=O)Oc1c(Br)cc(C(=O)c2ccccc2C(=O)c2cc(Br)c(OC(C)=O)c(Br)c2)cc1Br | 13.9% | 25.5 | 21.6% | -16.3 | 11.9 | 13.7% |
| Cc1c(-c2coc(-c3ccc(Cl)cc3)n2)c(=O)n(-c2ccccc2)n1C | -7.85% | -43.2 | -22.1% | -9.9 | 7.4 | -6.6% |
| Cc1cc(C)nc(NS(=O)(=O)c2ccc(Nc3c4ccc(Cl)cc4nc4c(C(=O)NCCN(C)C)cccc34)cc2)n1 | 0% | 13.8 | -5.05% | 1.4 | 30.8 | 6.95% |
| C[n+]1ccc(CCC(=O)Nc2ccccc2)cc1 | 3.65% | 24.3 | -4.35% | 0.3 | 25.6 | 3% |
| Cc1ccc(C(=O)Nc2ccc(CP(=O)(O)O)cc2CP(=O)(O)O)cc1N | -25.1% | -14.8 | 19.3% | 6.05 | -14.7 | 1.8% |
| O=C1CCCC2=C1CC1=C(CCCC1=O)N2c1ccccc1 | -28.5% | -20.9 | 8.7% | -0.75 | 12.6 | 12.6% |
| O=C1N(Cc2ccccc2)CC2CCc3c(ccc4ccccc34)N12 (stereo not drawn) | 11% | -12.9 | -1.3% | -3.85 | 4.85 | 4.75% |
| O=C(O)c1cc(O)[nH]c(=O)c1 | -12% | -105 | -22.6% | -48.5 | -26 | -16.2% |
| O=C1c2c(/C=C/c3ccc(Cl)c(Cl)c3)nc3ccccc3c2C(=O)N1CCN1CCCCC1 | 89.3% (active) | 50.6 | 83.2% (active) | 17.9 | 18.4 | 79.3% (active) |
| O=C(C#Cc1ccccc1)N1c2ccccc2CC1c1c[nH]c2ccccc12 (stereo not drawn) | -7.25% | -6.2 | 0.7% | 2.55 | -2.8 | -6.85% |
| COc1cc(C(=O)C/C(CCC(=O)Nc2ccccc2[N+](=O)[O-])=N\NC(=O)C(N)=O)ccc1O | -20.5% | 9.8 | -47.4% | 5.9 | -16.2 | -24.4% |

| SMILES | growth inhibition [1] | growth inhibition [2] [%] | growth inhibition [3] | growth inhibition [4] [%] | growth inhibition [5] [%] | growth inhibition [6] |
| --- | --- | --- | --- | --- | --- | --- |
| CCOC(=O)N1C/C(=C\c2ccccc2)C(=O)/C(=C/c2ccccc2)C1 | -6.85% | 0.6 | -12.3% | 19.6 | 9.15 | 72.2% (active) |
| CC(=Nc1ccc(C)cc1N)c1c(O)cc(C)oc1=O | -8.75% | -7.5 | -11.4% | -32.6 | 1.3 | -5.85% |
| Cc1nc2c(N3CCOCC3)ncnc2o1 | 5.15% | -1.05 | -5.5% | -27.4 | -15.3 | 7.75% |
| COc1ccc(/C=C2/CCOC2=O)cc1 | 44.1% | 18.7 | 11.4% | -9.3 | -2.6 | 28.8% |
| CC(C)(CS(C)(=O)=O)C(=O)O | 2.5% | -18.9 | 3.05% | -7.55 | -2.05 | 4.65% |
| COC(=O)C1CCC(/C(C#N)=C2/CCC(C(=O)OC)[N-]2)=N1.COC(=O)C1CCC(/C(C#N)=C2/CCC(C(=O)OC)[N-]2)=N1.[Cu+2] (stereo not drawn) | -13.8% | -24.2 | 3.5% | -43.3 | -24.5 | 11.2% |
| OC(c1ccccc1)c1ccc2c(c1)CCC2 (stereo not drawn) | 3.55% | -8.65 | -6.1% | -25.1 | -18 | 5.3% |
| O=C(O)c1scc2c1CCCC2 | -1.65% | -21.7 | -7.5% | -67 | -22.3 | -39.6% |
| O=C(C[n+]1cccc(Cl)c1)c1cccc([N+](=O)[O-])c1 | -25.7% | -7.2 | -9.25% | -3.8 | 4.55 | -5% |
| NC(Cc1c[nH]c2ccc(Br)cc12)C(=O)O (stereo not drawn) | -29.4% | -26.7 | -17.9% | 5.4 | -29.8 | -38.1% |
| CC1(C)CC(C(N)=O)C(C)(C)N1O (stereo not drawn) | 13% | 7.55 | 23.6% | 17.9 | 23.8 | 7.1% |
| Cc1ccc2c3c1CCCN3CCC2 | 3.45% | -3.85 | 15.6% | 61.9 | -0.55 | 8.95% |
| O=C(O)CCCCCNC(=O)c1ccccc1 | 18.3% | 14.8 | 16.2% | 6.4 | -8.2 | 22.2% |
| Cc1ccc(S(=O)(=O)NN=C2CCCCCC2)cc1 | 8.65% | 7.55 | 8.75% | -24.9 | -12.4 | 5.65% |
| Cc1ccc(NC(=O)COc2ccccc2)c(C)c1 | 4.35% | 19.9 | 15.9% | -4.25 | 28.3 | 28.4% |
| CCCCN(CCCC)S(=O)(=O)N1CCOCC1 | -12.3% | -10.1 | 3% | 9.1 | 10.4 | 2.75% |
| O=Cc1cccs1 | 23% | -2 | 7.85% | -14.6 | 8.3 | 33.9% |
| CC(N)C(C)Cc1ccccc1 (stereo not drawn) | -20.2% | -21.4 | -19.7% | 65.7 | -31.9 | -14.6% |
| CCCCCCCCCCCCCCCC1CCCC2CCCCC12 (stereo not drawn) | -9.05% | 9.25 | 9.5% | -5.85 | 12.6 | -26.4% |

From PubChem BioAssay (NCI)
